The values below come from PubChem BioAssay (NCATS).

SMILES strings stand for the structures. Records with an inconclusive call do not appear. Where a call stands in place of a potency, no number is given. The source made the active and inactive calls. The call rests on the fitted dose curve; tested in HEK293 reporter line. Numbered stars: 1 amine (or outer) side, 2 acyl side, 3 side chain; on linkers, the order of the positions; unused ones are H or OH. Bridge positions count the residues as written; N and C are the ends. Square brackets hold non-standard residues; d marks the D form. Peptide text beside a SMILES is read from it. I, II: the chains in the order shown. Actinocin(9to1) = Cc1c2oc3c(C)ccc(C(=O)[*:1])c3nc-2c(C(=O)[*:2])c(N)c1=O; NMeV = CN[C@H](C(=O)O)C(C)C; Sar = CNCC(=O)O

A short description of the experiment: qHTS for Inhibitors of the Functional Ribonucleoprotein Complex (vRNP) of Lassa (LASV) Arenavirus: LASV Primary Screen - GLuc reporter signal (AID 1347082). Further: nearly all actives have a fitted effect of over 60% in size. Particulars: LASV minigenome vRNP, Gaussia luciferase reporter; series mostly up to 57.5 µM.
For the compound `Cc1c2oc3c(C)ccc(C(=O)N[C@@H]4C(=O)N[C@H](C(C)C)C(=O)N5CCC[C@H]5C(=O)N(C)CC(=O)N(C)[C@@H](C(C)C)C(=O)O[C@@H]4C)c3nc-2c(C(=O)N[C@@H]2C(=O)N[C@H](C(C)C)C(=O)N3CCC[C@H]3C(=O)N(C)CC(=O)N(C)[C@@H](C(C)C)C(=O)O[C@@H]2C)c(N)c1=O` (I: T[dV]P[Sar][NMeV] / II: T[dV]P[Sar][NMeV]; ester I:1-I:C, II:1-II:C; linker I:N-II:N via Actinocin(9to1)), the Potency entry was “inactive”.

Take `OC(Cn1cncn1)(Cn1cncn1)c1ccc(F)cc1F`: the Potency entry is “inactive”.

For `CN(C)c1nc(N(C)C)nc(N(C)C)n1`, the Potency entry is “inactive”.

In the case of `CN(C)CCC=C1c2ccccc2C=Cc2ccccc21`, the Potency entry was “inactive”.

For the compound `CCOC(=O)[C@H](CCc1ccccc1)N[C@@H](C)C(=O)N1Cc2cc(OC)c(OC)cc2C[C@H]1C(=O)O`, the Potency entry was “inactive”.

Consider `CN(C)C(=N)N=C(N)N`, for which the Potency entry was “inactive”.

Take `CCCC(CCC)C(=O)O`: the Potency result is “inactive”.

With `Cc1c(O)cccc1C(=O)N[C@@H](CSc1ccccc1)[C@H](O)CN1C[C@H]2CCCC[C@H]2C[C@H]1C(=O)NC(C)(C)C`, the Potency result was “inactive”.

`CCCN(CCC)CCc1cccc2c1CC(=O)N2`: the Potency result was “inactive”.

Take `Nc1ncn([C@@H]2O[C@H](CO)[C@@H](O)[C@H]2O)c(=O)n1`: the Potency entry is “inactive”.

Turning to `O=C(CCCN1CCC(O)(c2ccc(Cl)cc2)CC1)c1ccc(F)cc1`, the Potency entry was “inactive”.

On to `O=C(c1ccc(OCCN2CCCCC2)cc1)c1c(-c2ccc(O)cc2)sc2cc(O)ccc12`, for which the Potency entry was “inactive”.

Turning to `COC(=O)[C@@H]1CC2=CC(=O)CC[C@]2(C)[C@@]23O[C@@H]2C[C@@]2(C)[C@@H](CC[C@@]24CCC(=O)O4)[C@H]13`, the Potency result is “inactive”.

As to `CCCc1cc(=O)[nH]c(=S)[nH]1`, the Potency entry was “inactive”.

On to `Nc1nc(N)c2nc(-c3ccccc3)c(N)nc2n1`, for which the Potency entry was “inactive”.

Regarding `C1N2CN3CN1CN(C2)C3`, the Potency entry is “inactive”.

For `CCCCOCCOCCOCc1cc2c(cc1CCC)OCO2`, the Potency entry is “inactive”.

For the compound `CCOC(=O)Nc1ccc2c(c1)N(C(=O)CCN1CCOCC1)c1ccccc1S2`, the Potency entry is “inactive”.

As to `Cc1[nH]c(=O)c(C#N)cc1-c1ccncc1`, the Potency result was “inactive”.
